In PubChem BioAssay (NCI):
This is part of a sample that, as a whole, favours compounds with a hit. Of some 83,000 tested, about 20% had one in any assay.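 Interpretation: 100, growth as untreated; towards 0, rising growth inhibition; 0, no net growth; 0 to -100, cell death. Compounds scoring below 10 were considered active.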 Calls of active or inactive are those of the source.

Tested on: M14 melanoma
Test: NCI-60 one-dose screen, 48 h (100 = growth as untreated, 0 = no growth, -100 = all killed)
Details: 10 µM unless noted
Protocol: Growth inhibition of the M14 human tumor cell line is measured as a screen for anti-cancer activity. Cells are grown in 96 well plates and exposed to the test compound for 48 hours. Compounds are tested at a single concentration, which is 10^-5 M for most compounds. The reported endpoint is percent growth (GI% or GIPRCNT), where numbers from 0 - 100% represent growth inhibition, and numbers from -100% - 0 represent cell death. For example, a value of 40 represents 60% growth inhibition. A value of 0 means no net growth occurred over the course of the experiment. A value of -40 indicates 40% of cells at the beginning of the experiment died by the end of the experiment. A value of -100 means all cells are dead at the end of the experiment.
NCI-60 Human Tumor Cell Lines Screen was performed using the standard one-dose NCI protocol, which is described in more detail at https://dtp.cancer.gov/discovery_development/nci-60/default.htm.
Compounds with GIPRCNT values below 10 were considered active. Activity score was based on GIPRCNT using the following formula: […]
Score is 0 for GIPRCNT values of 100 or above, 50 for GIPRCNT values of 0, and 100 for GIPRCNT values of -100.

Q: Which growth does the source give for `COC(=O)C1=Nc2ccc(F)cc2/C1=C\c1sc(Nc2ccc(O)cc2)nc1O` here?
A: 49% (inactive)

Q: With `Cn1cc(-c2nonc2-c2c[nH]c3ccccc23)c2ccccc21` as the molecule, how does the growth read?
A: 7.06% (active)

Q: Which growth does the source give for `COc1cc2nc(Nc3cccc(F)c3)nc(Nc3cc(C)[nH]n3)c2cc1OC` here?
A: -91.4% [20 µM] (active)

Q: `Cc1ccc(C)c2c1C(O)(C#Cc1ccccc1)c1ccccc1C2(O)C#Cc1ccccc1` (stereo not given) was tested. Which growth did it give?
A: 58.9% (inactive)

Q: Which growth does the source give for `C[Se]C(=O)CC1=C2C=C(F)C=CC2/C(=C\c2ccc(S(C)=O)cc2)C1C` (stereo not given) here?
A: 7.44% (active)

Q: Which growth does the source give for `Nc1c(C(=O)O)cc(Cl)cc1[N+](=O)[O-]` here?
A: 96.8% (inactive)

Q: For `COc1ccc(NC(=O)c2sc3nc(C)c(C(O)c4ccccc4)cc3c2N)cc1` (stereo not given), which growth is on record?
A: 7.65% (active)

Q: Which growth does the source give for `C#CC#CC#CC#CC#CC#CC#CC#CC[C@H]1OC[C@@H](COC(=O)O[C@@H](C(=O)O[C@H]2C[C@@]3(O)[C@@H](OC(=O)c4ccccc4)[C@@H]4[C@]5(OC(C)=O)CO[C@@H]5C[C@H](O)[C@@]4(C)C(=O)[C@H](OC(C)=O)C(=C2C)C3(C)C)[C@@H](NC(=O)c2ccccc2)c2ccccc2)O1` here?
A: 25.3% (inactive)

Q: With `Fc1ccc(CNc2c3ccccc3nc3ccccc23)cc1` as the molecule, how does the growth read?
A: 34.4% (inactive)

Q: For `CC1COCC(C)N1C1=C(Cl)C(=O)c2ccccc2C1=O` (stereo not given), which growth is on record?
A: 80.6% (inactive)

Q: How did the growth turn out when `COc1cc(-c2nc3occn3c2-c2ccnc(NCCCNS(=O)(=O)c3ccccc3)n2)ccc1F` was run?
A: 17.2% (inactive)

Q: Which growth does the source give for `COc1ccc(C(C)=O)cc1S(N)(=O)=O` here?
A: 95% (inactive)

Q: Which growth does the source give for `O=C1/C(=C/c2ccc(C(F)(F)F)cc2)COc2ccc(O)c(O)c21` here?
A: 42.3% (inactive)

Q: With `CC(C(=O)O)n1c(O)c(C=Nc2cccnc2)sc1=S` (stereo not given) as the molecule, how does the growth read?
A: 95.3% (inactive)

Q: For `COc1ccc(/C=C/C(=O)c2cc3c(N)c(C(=O)Nc4ccc(OC)cc4)sc3nc2C)cc1`, which growth is on record?
A: 10.2% (inactive)

Q: How did the growth turn out when `COc1cc(Nc2c3ccc(Cl)cc3nc3ccc(OC)cc23)c2ncccc2c1` was run?
A: 49.5% (inactive)

Q: How did the growth turn out when `O=C(CSc1nc2ccc([N+](=O)[O-])cc2[nH]1)Nc1ccc(Br)cc1` was run?
A: 50.1% (inactive)

Q: For `CCCCCn1sc(=O)n(Cc2ccc(CNC(=O)OCc3ccc4c(Cl)cc(Cl)c(O)c4n3)cc2)c1=O`, which growth is on record?
A: 58.8% (inactive)

Q: Which growth does the source give for `CN1CCN(CCCOc2ccc3ncnc(Nc4ccc(Oc5cccc(F)c5)c(Cl)c4)c3c2)CC1` here?
A: -75.7% (active)

Q: `O=C1NC(=O)c2c1c1c3ccccc3[nH]c1c1oc3ccc(F)cc3c21` was tested. Which growth did it give?
A: 45.1% (inactive)

Q: For `COc1cccc2c(N=NC(=O)c3ccc(S(N)(=O)=O)cc3)c(O)[nH]c12`, which growth is on record?
A: 102% (inactive)

Q: `COc1ccc(NC(=O)c2ccc(C(=O)Nc3ccc(OC)cc3OC)cc2)c(OC)c1` was tested. Which growth did it give?
A: 79.8% (inactive)

Q: For `CN(C)Cc1ccc(C(=O)Nc2ccc3ncnc(Nc4ccc(Oc5cccc(F)c5)c(Cl)c4)c3c2)cc1`, which growth is on record?
A: -69.3% (active)

Q: With `NC(CSC(c1ccccc1)(c1ccccc1)c1ccc2c(c1)OCO2)C(=O)O` (stereo not given) as the molecule, how does the growth read?
A: -19.4% (active)

Q: `O=c1nc(Nc2nc3ccccc3s2)[nH]c(=O)c2ccccc12` was tested. Which growth did it give?
A: 101% (inactive)

Q: `CCN(CC)CCN(CCN(CC)CC)c1ccccc1` was tested. Which growth did it give?
A: 82.3% (inactive)

Q: For `CN(C)c1ccc(/C=C2/C=C(c3ccccc3)OC2=O)cc1`, which growth is on record?
A: 86.1% (inactive)

Q: With `Nc1nc(C(=O)N/N=C/c2ccc(N3CCOCC3)cc2)nn1-c1ccc(S(N)(=O)=O)cc1` as the molecule, how does the growth read?
A: 103% (inactive)

Q: `Cc1c(Cl)cccc1C(=O)Nc1nc2c(s1)CN(C(=O)Nc1cccc(C(F)(F)F)c1)CC2` was tested. Which growth did it give?
A: 18.2% (inactive)

Q: Which growth does the source give for `O=C(N=Nc1c(O)[nH]c2ccccc12)Nc1ccc(Cl)cc1` here?
A: 95.3% (inactive)

Q: `Cn1ccnc1C(=O)/C=C/c1ccc(C(=O)Nc2ccc(F)cc2)cc1` was tested. Which growth did it give?
A: 17.6% (inactive)

Q: How did the growth turn out when `CCOC(=O)C(=Cc1cccc(C#N)c1)C(=O)OCC` was run?
A: 62.3% (inactive)

Q: How did the growth turn out when `C=CC1(C)C(O[Si](C)(C)C(C)(C)C)CC2C3OC(=O)NC31c1cccc3c1[C@H](C(=O)N3C)C2(C)C` (stereo not given in full) was run?
A: 48.5% (inactive)

Q: How did the growth turn out when `O=C1N[C@@H]2[C@@H](O)[C@@H](O)[C@H](O)C[C@H]2c2cc3c(c(O)c21)OCCO3` was run?
A: -45.7% (active)

Q: `Cc1ccc(-c2nc(C(Cl)Cl)nc3cc(C)nn23)cc1` was tested. Which growth did it give?
A: -9.67% (active)

Q: How did the growth turn out when `O=C(Nc1ncc(Cc2ccccc2Cl)s1)c1cccs1` was run?
A: 62.3% (inactive)

Q: Which growth does the source give for `CC1(C)OC(=O)C(=Cc2cccc(Br)c2)C(=O)O1` here?
A: 109% (inactive)

Q: How did the growth turn out when `COc1ccc(C/C(C)=C(/c2ccc(OCCN3CCCCCC3)cc2)c2ccc(OC(=O)NCc3ccccc3)cc2)cc1` was run?
A: 95.6% (inactive)

Q: Which growth does the source give for `O=C(CCCCCCN1CC(=O)N2[C@@H](c3ccc(Cl)cc3)c3[nH]c4ccccc4c3C[C@H]2C1=O)NO` here?
A: 59% (inactive)

Q: `CC[C@H](CC[C@@H](C)[C@H]1CC[C@H]2[C@@H]3CC[C@@H]4CC(=O)/C(=C\c5ccncc5)C[C@]4(C)[C@H]3CC[C@]12C)C(C)C` was tested. Which growth did it give?
A: 104% (inactive)
